# Results reported in ChEMBL document CHEMBL3988442, “University of Dundee, Small-Polar-MMV Screening Library” (2021).
# Target: T1, Methionyl-tRNA synthetase, putative (Leishmania donovani (strain BPK282A1)) (UniProt E9BF75)
# T1 sequence (whole entry): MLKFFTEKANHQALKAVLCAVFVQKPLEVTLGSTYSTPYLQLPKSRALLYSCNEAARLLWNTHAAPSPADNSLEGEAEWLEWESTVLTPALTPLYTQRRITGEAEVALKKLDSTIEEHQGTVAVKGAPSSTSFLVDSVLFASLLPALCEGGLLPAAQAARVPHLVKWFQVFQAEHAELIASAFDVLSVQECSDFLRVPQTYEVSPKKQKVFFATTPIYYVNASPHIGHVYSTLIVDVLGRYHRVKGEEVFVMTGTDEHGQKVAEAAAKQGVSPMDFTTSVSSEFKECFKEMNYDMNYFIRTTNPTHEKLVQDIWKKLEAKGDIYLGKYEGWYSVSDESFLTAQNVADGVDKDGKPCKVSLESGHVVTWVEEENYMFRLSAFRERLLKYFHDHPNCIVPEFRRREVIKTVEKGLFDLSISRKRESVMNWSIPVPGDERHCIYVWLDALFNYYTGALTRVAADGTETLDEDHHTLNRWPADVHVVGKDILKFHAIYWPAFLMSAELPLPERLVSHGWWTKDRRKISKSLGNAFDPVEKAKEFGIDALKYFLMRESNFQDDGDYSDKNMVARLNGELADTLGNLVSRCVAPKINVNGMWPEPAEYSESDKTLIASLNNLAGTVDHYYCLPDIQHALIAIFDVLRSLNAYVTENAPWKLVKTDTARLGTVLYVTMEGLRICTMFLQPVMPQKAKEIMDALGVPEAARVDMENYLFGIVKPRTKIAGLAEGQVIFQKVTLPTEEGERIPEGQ
# Assay: Leishmania donovani Methionine tRNA synthetase (LdMetRS):v7. Dose response assay
# Format: functional
# Set-up: conc 80 nM, time 150 minutes
smiles,measurement,setting,value
Cc1nc(N(C)C)c2c3c(sc2n1)CCCC3,PXC50,MAX_EFFECT 4.166666667,< 4
same,PXC50,MAX_EFFECT 4.385964912,< 4
CCOCCN(CCOCC)c1nc(C)nc2sccc12,PXC50,MAX_EFFECT 12.27154047,< 4
same,PXC50,MAX_EFFECT 15.66579634,< 4
O=C1NCCCC12CCN(c1nc3c(c(C(F)(F)F)n1)CCCC3)C2 (stereo not given),PXC50,MAX_EFFECT 4.081632653,< 4
same,PXC50,MAX_EFFECT 6.313131313,< 4
CC(C)C[C@H](N)COc1ccccc1-c1ccccc1,PXC50,MAX_EFFECT 19.82942431,< 4
same,PXC50,MAX_EFFECT 21.32505176,< 4
CN(C)C(=O)N1CCN(c2ccc3ncc(-c4ccc5onc(N)c5c4)n3n2)CC1,PXC50,MAX_EFFECT 21.88295165,< 4
same,PXC50,MAX_EFFECT 25.43859649,< 4
CS(=O)(=O)N1CCN(c2ccc3ccc(C(=O)NCCN4CCc5ccccc5C4)cn23)CC1,PXC50,"BOTTOM 9.287524867, HILLSLOPE 2.626114762, MAX_EFFECT 78.976234, TOP 76.44379257",4.95
same,PXC50,"BOTTOM -0.296501823, HILLSLOPE 1.63582329, MAX_EFFECT 73.68421053, TOP 78.31707036",5.09
Cc1nc(N2CC(N3CCCCC3C)C2)c2ccsc2n1 (stereo not given),PXC50,MAX_EFFECT 5.319148936,< 4
same,PXC50,MAX_EFFECT 5.699481865,< 4
Cc1sc2nc(CN3CCCC3)nc(NC3CCCC3)c2c1C,PXC50,MAX_EFFECT 34.69387755,< 4
same,PXC50,MAX_EFFECT 40.15151515,< 4
Cc1nc(N2C[C@@H](CN3CCCN(C)CC3)[C@@H](CO)C2)c2ccsc2n1,PXC50,MAX_EFFECT 12.53263708,< 4
same,PXC50,MAX_EFFECT 15.40469974,< 4
CCc1cc2c(NC(C(=O)O)C(C)C)nc(-c3ccccc3)nc2s1 (stereo not given),PXC50,MAX_EFFECT 27.80748663,< 4
same,PXC50,MAX_EFFECT 31.69398907,< 4
CC(C)C[C@@H](COc1cccc(F)c1Oc1ccc(Cl)cc1)N(C)C,PXC50,MAX_EFFECT 6.418219462,< 4
same,PXC50,MAX_EFFECT 11.30063966,< 4
CCc1cc2c(NCCCN(C)C)nc(-c3ccccc3)nc2s1,PXC50,MAX_EFFECT 10.07371007,< 4
same,PXC50,MAX_EFFECT 10.55276382,< 4
CC(C)C[C@H](N)COc1ccc(OCc2ccccc2)c(F)c1,PXC50,MAX_EFFECT 25.05175983,< 4
same,PXC50,MAX_EFFECT 28.78464819,< 4
Cc1nc(NCCCC(=O)O)c2c3c(sc2n1)CCCC3,PXC50,MAX_EFFECT 9.823677582,< 4
same,PXC50,MAX_EFFECT 10.43256997,< 4
COCCNc1nc(-c2ccc(C)cc2)cc(C(F)(F)F)n1,PXC50,MAX_EFFECT 7.978723404,< 4
same,PXC50,MAX_EFFECT 8.29015544,< 4
CS(=O)(=O)N1CCN(c2ccc3ccc(C(=O)NC4CCN(c5ncccn5)CC4)cn23)CC1,PXC50,"BOTTOM 1.498519447, HILLSLOPE 2.25926472, MAX_EFFECT 69.85645933, TOP 69.17206782",4.97
same,PXC50,"BOTTOM 9.613017987, HILLSLOPE 3.179249655, MAX_EFFECT 74.58866545, TOP 74.15419217",4.86
Cc1ccc(N2CCCC(N(C)c3ncnc4c3CCC4)C2)nn1 (stereo not given),PXC50,MAX_EFFECT 10.79812207,< 4
same,PXC50,MAX_EFFECT 20.18518519,< 4
O=c1nc(NCCCNCc2cc(Br)cc(Br)c2)[nH]c2ccsc12,PXC50,"BOTTOM 2.299047881, HILLSLOPE 2.649797199, MAX_EFFECT 103.7296037, TOP 100.0081261",6.16
same,PXC50,"BOTTOM 10.20336465, HILLSLOPE 2.013529983, MAX_EFFECT 101.8604651, TOP 99.90152213",6.19
CS(=O)(=O)N1CCN(c2ccc3ccc(C(=O)NCCS(=O)(=O)N4CCOCC4)cn23)CC1,PXC50,"BOTTOM 0.75923045, HILLSLOPE 2.636958023, MAX_EFFECT 55.02392344, TOP 52.30756256",5
same,PXC50,"BOTTOM 6.938223691, HILLSLOPE 3.502169957, MAX_EFFECT 60.32906764, TOP 60.07357055",4.85
CC(=O)N1CCCC(NC(=O)c2ccc3ccc(N4CCN(S(C)(=O)=O)CC4)n3c2)C1 (stereo not given),PXC50,"BOTTOM 3.656156878, HILLSLOPE 2.486754691, MAX_EFFECT 66.17915905, TOP 66.88204214",4.81
same,PXC50,"BOTTOM -4.526143978, HILLSLOPE 1.702686974, MAX_EFFECT 60.76555024, TOP 62.80104332",5
O=C(NCC1(O)CCC(F)(F)CC1)c1cc(=O)c2cc(F)ccc2o1,PXC50,MAX_EFFECT 1.754385965,< 4
same,PXC50,MAX_EFFECT 9.021113244,< 4
Nc1noc2ccc(-c3cnc4ccc(NCC5CC5)nn34)cc12,PXC50,MAX_EFFECT 32.56997455,< 4
same,PXC50,MAX_EFFECT 37.71929825,< 4
Cc1nc(N2CCNC(=O)CC2)c2c(CC(C)C)csc2n1,PXC50,MAX_EFFECT 6.557377049,< 4
same,PXC50,MAX_EFFECT 9.625668449,< 4
O=C(c1cc[nH]n1)N1CCC(F)(F)C2(CCN(c3ccccn3)C2)C1 (stereo not given),PXC50,MAX_EFFECT 8.450704225,< 4
same,PXC50,MAX_EFFECT 10.92592593,< 4
OC1CCc2cc(Cl)cc(Cl)c21 (stereo not given),PXC50,MAX_EFFECT 6.26349892,< 3
same,PXC50,MAX_EFFECT 9.69581749,< 3
Cc1cc2c(N3CCCC3)nc(-c3cccnc3)nc2s1,PXC50,MAX_EFFECT 8.196721311,< 4
same,PXC50,MAX_EFFECT 10.16042781,< 4
Cc1nc(NCCCNS(C)(=O)=O)c2c3c(sc2n1)CCC3,PXC50,MAX_EFFECT 6.914893617,< 4
same,PXC50,MAX_EFFECT 9.844559585,< 4
Cn1cc(CN2CCC(F)(F)C3(CCN(c4ncccn4)C3)C2)cn1 (stereo not given),PXC50,MAX_EFFECT -0.938967136,< 4
same,PXC50,MAX_EFFECT -2.777777778,< 4
O=C(NCC1CCCCC1)c1cc(=O)c2cc(F)cc(O)c2o1,PXC50,MAX_EFFECT 5.56621881,< 4
same,PXC50,MAX_EFFECT 11.64274322,< 4
Cc1nc(N(C)CC(=O)NC2CC2)c2c3c(sc2n1)CCC3,PXC50,MAX_EFFECT 3.703703704,< 4
same,PXC50,MAX_EFFECT 5.866666667,< 4
